Results on one molecule are retold here after PubChem BioAssay AID743379 (National Center for Advancing Translational Sciences (NCATS), 2014).

Active and inactive are the calls of the source. The call rests on the fitted dose curve.

In this experiment the target is Phosphatidylinositol 5-phosphate 4-kinase type-2 beta (Homo sapiens) (UniProt P78356). The experiment in a line: qHTS for Inhibitors of PI5P4K: PI5P4K-beta 32P-ATP TLC Secondary Assay for Probe SAR. As to conditions: recombinant PI5P4K-beta, 32P-ATP TLC lipid kinase assay. The text has this: In addition to finding PI5P, we discovered the type II phosphatidylinositol 5-phosphate 4-kinase (PI5P4K) family (alpha, beta, gamma isoforms) that catalyze the conversion of PI5P to PI(4,5)P2. Alternatively, PI(4,5)P2 can also be synthesized through phosphatidylinositol-4-phosphate (PI4P) by the type I phosphatidylinositol 4-phosphate 5-kinases (PI4P5K). These PI5P4K enzymes therefore represent one way by which cells can regulate endogenous PI5P levels and play important roles in insulin signaling and in stress responses. […] A qHTS PI5P4K-alpha ADP-Glo assay was developed to identify specific modulators of human PI5P4K, phosphatidylinositol-5-phosphate 4-kinase (Type II PIPK). To confirm that the active compounds and their analogs were true and selective inhibitors, a secondary Thin-layer Chromatography (TLC) assays against recombinant PI5P4K-alpha, PI4P5K-alpha or PI5P4K-beta that utilize a radioactively labeled ATP were developed. The data herein is the result of the PI5P4K-beta TLC assay. […]
Chain of Phosphatidylinositol 5-phosphate 4-kinase type-2 beta (Homo sapiens) (P78356 whole entry, looked up, canonical isoform): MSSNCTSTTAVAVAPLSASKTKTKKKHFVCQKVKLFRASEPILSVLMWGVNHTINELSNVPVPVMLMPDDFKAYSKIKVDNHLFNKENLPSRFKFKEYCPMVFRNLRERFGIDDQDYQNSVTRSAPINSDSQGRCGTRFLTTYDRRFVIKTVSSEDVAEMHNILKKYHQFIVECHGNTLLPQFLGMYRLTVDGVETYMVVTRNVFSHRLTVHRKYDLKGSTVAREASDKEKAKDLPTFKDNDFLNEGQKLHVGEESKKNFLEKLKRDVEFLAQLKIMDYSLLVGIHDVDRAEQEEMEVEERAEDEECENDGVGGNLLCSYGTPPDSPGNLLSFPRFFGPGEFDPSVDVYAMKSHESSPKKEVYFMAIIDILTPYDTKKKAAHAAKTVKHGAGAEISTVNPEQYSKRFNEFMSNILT
The kinase reaction was carried out in a total of 50 microL of kinase buffer (50 mM HEPES pH 7.4 and 10 mM MgCl2) containing 20 microM of the lipids that were suspended by sonication. […] The radiolabeled product, PI(4,5)P2, was quantified with a phosphorimager (Molecular Dynamics, STORM840, GE Healthcare, Waukesha, WI, USA).
(In general: Quantitative high-throughput screening tests each substance at several concentrations.)
Take `O=C1Nc2ccc(C(=O)c3ccco3)cc2/C1=C/c1cc(Cl)c(O)c(Cl)c1`: the Potency is 890 nM (active).
